Measured values as given in PubChem BioAssay (EPA / NIEHS).
Results filed as inconclusive are left out. The source made the active and inactive calls. Rule for the calls: active = hit-call score of the fitted dose curve at least 0.9, where 1 is the maximum; inconclusive = response in the unintended direction; inactive = score below 0.9.

Tests used:
[1] = target: sheep Cyclooxygenase-1 (Cox1), PTGS1 (gene 443551) (UniProt P05979); assay: NVS_ENZ_oCOX1: NovaScreen (NVS) Enzymatic Assay for sheep Cyclooxygenase-1 (Cox1) (AID 2283239);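 note: actives reduce cyclooxygenase activity so potencies are for inhibitors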
In short: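 Ovine seminal vesicle extract; absorbance (colorimetric) enzyme read-out at 0.66 h post-dose. Primary: single conc 25 uM, duplicate. Follow-up: concentration series on actives. Activity = signal loss vs DMSO baseline.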

[2] = tested on: guinea pig Leukotriene B4 Receptor (LTB4), gene 100379538; assay: NVS_GPCR_gLTB4: NovaScreen (NVS) G Protein-Coupled Receptor Assay for guinea pig Leukotriene B4 Receptor (LTB4) (AID 2283247)
In short: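 Radioligand displacement on guinea pig spleen membranes, filter-based scintillation counting 2 h after dosing. Primary duplicate single point at 25 uM; hits over threshold (e.g. 30% inhibition) run in concentration-response up to 50 uM, DMSO baseline.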

[3] = target: human Adrenergic, Alpha 2c Receptor (Adra2C), ADRA2C (gene 152) (UniProt P18825); assay: NVS_GPCR_hAdra2C: NovaScreen (NVS) G Protein-Coupled Receptor Assay for human Adrenergic, Alpha 2c Receptor (Adra2C) (AID 2283259)
In short: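 Radioligand binding on Sf9-expressed receptor membranes, 1 h after chemical dosing, filter-based scintillation read-out. Loss of binding fitted positively versus DMSO; primary duplicate screen at 25 uM, actives retested in concentration series.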

[4] = target: rat Constitutive Nitric Oxide Synthase (CNOS), Nos1 (gene 24598) (UniProt P29476); assay: NVS_ENZ_rCNOS: NovaScreen (NVS) Enzymatic Assay for rat Constitutive Nitric Oxide Synthase (CNOS) (AID 2283236)
In short: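 Enzyme activity in rat brain membrane preparation, read 1 h after dosing by filter-based radiometric scintillation counting. Primary screen in duplicate at 25 uM; actives (e.g., ≥30% inhibition) then run in concentration-response up to 50 uM.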

[5] = target: human Serotonin, 5-Hydroxytryptamine Receptor 2A (5HT2A), HTR2A (gene 3356) (UniProt P28223); assay: NVS_GPCR_h5HT2A: NovaScreen (NVS) G Protein-Coupled Receptor Assay for human Serotonin, 5-Hydroxytryptamine Receptor 2A (5HT2A) (AID 2283249)
In short: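 Human cortex membranes, cell-free radioligand binding; filter-based scintillation read 1.5 h after dosing. Duplicate screen at 25 uM first; displacement of specific binding (loss of signal) versus DMSO.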

[6] = target: bovine Dopamine Receptor (DR), Non-selective Binding, DRD1 (gene 281125) (UniProt Q95136); assay: NVS_GPCR_bDR_NonSelective: NovaScreen (NVS) G Protein-Coupled Receptor Assay for bovine Dopamine Receptor (DR), Non-selective Binding (AID 2283241)
In short: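 Bovine striatal membranes; radioligand displacement read by filtration and scintillation counting 1 h after dosing, loss of signal vs DMSO. Screened in duplicate at 25 uM, then concentration-response for hits.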

[7] = tested on: bovine Histamine 1 Receptor (H1), gene 281231; assay: NVS_GPCR_bH1: NovaScreen (NVS) G Protein-Coupled Receptor Assay for bovine Histamine 1 Receptor (H1) (AID 2283246)
In short: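 Radioligand displacement on bovine cerebellar membranes, 1 h after dosing, filter-based scintillation read-out; loss of signal vs DMSO. Duplicate single-concentration screen at 25 uM, then concentration-response up to 50 uM for hits.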

[8] = target: guinea pig Opioid, Kappa 1 Receptor (OpiateK), OPRK1 (gene 100135587) (UniProt P41144); assay: NVS_GPCR_gOpiateK: NovaScreen (NVS) G Protein-Coupled Receptor Assay for guinea pig Opioid, Kappa 1 Receptor (OpiateK) (AID 2283252);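 note: radioligand displacement from kappa opioid receptor in guinea pig cerebellar membranes; active means reduced radioligand binding relative to DMSO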
In short: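 Guinea pig cerebellar membranes, radioligand displacement with filter-based scintillation counting, 2 h after dosing. Primary screen single concentration 25 uM in duplicate; actives retested in concentration series; loss of binding fitted versus DMSO.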

[9] = target: human Serotonin, 5-Hydroxytryptamine Receptor 7 (5HT7), HTR7 (gene 3363) (UniProt P34969); assay: NVS_GPCR_h5HT7: NovaScreen (NVS) G Protein-Coupled Receptor Assay for human Serotonin, 5-Hydroxytryptamine Receptor 7 (5HT7) (AID 2283255);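 note: hits reduce specific radioligand binding relative to DMSO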
In short: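 Radioligand displacement on membranes from CHO cells expressing human 5HT7, 1 h incubation, filter-based scintillation counting. Primary screen used a single 25 uM concentration in duplicate; actives were followed up in concentration series.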

[10] = target: human Adrenergic, Alpha 2A Receptor (Adra2A), ADRA2A (gene 150) (UniProt P08913); assay: NVS_GPCR_hAdra2A: NovaScreen (NVS) G Protein-Coupled Receptor Assay for human Adrenergic, Alpha 2A Receptor (Adra2A) (AID 2283257)
In short: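 Radioligand filter-binding was run on HT29-derived membranes, cell-free, read by scintillation counting 1 h after dosing. Primary screening was in duplicate at 25 uM, with concentration series in follow-up. Loss of signal versus DMSO indicates displacement.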

[11] = tested on: bovine Angiotensin II Receptor Type 2 (AT2), gene 407157; assay: NVS_GPCR_bAT2: NovaScreen (NVS) G Protein-Coupled Receptor Assay for bovine Angiotensin II Receptor Type 2 (AT2) (AID 2283240)
In short: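 Radioligand displacement on bovine cerebellar membranes, 1 hour incubation, filter-based scintillation counting; loss of signal vs DMSO. Duplicate single-point screen at 25 uM, then concentration-response to 50 uM maximum.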

[12] = target: Adenosine receptor A1 (Bos taurus) (UniProt P28190); assay: NVS_GPCR_bAdoR_NonSelective: NovaScreen (NVS) G Protein-Coupled Receptor Assay for bovine Adenosine Receptor (AdoR), Non-selective Binding (AID 2283244)
In short: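 Bovine striatal membranes, radioligand displacement binding, 1 h after dosing, filter-based scintillation counting. Screened in duplicate at 25 uM, then concentration-response up to 50 uM; loss of specific binding relative to DMSO.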

[13] = tested on: guinea pig Muscarinic, Peripheral (Mperiperal) Receptor, Non-selective Binding, gene 100379235; assay: NVS_GPCR_gMPeripheral_NonSelective: NovaScreen (NVS) G Protein-Coupled Receptor Assay for guinea pig Muscarinic, Peripheral (Mperiperal) Receptor, Non-selective Binding (AID 2283250)
In short: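 Guinea pig bladder membranes, radioligand binding read 1 h after dosing by filter scintillation counting; loss of signal vs DMSO. Primary duplicate screen at 25 uM, then concentration-response up to 50 uM.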

[14] = target: human Serotonin, 5-Hydroxytryptamine Receptor 6 (5HT6), HTR6 (gene 3362) (UniProt P50406); assay: NVS_GPCR_h5HT6: NovaScreen (NVS) G Protein-Coupled Receptor Assay for human Serotonin, 5-Hydroxytryptamine Receptor 6 (5HT6) (AID 2283253)
In short: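 Radioligand binding to 5HT6 in HEK293-derived membranes, cell-free, 1 h after dosing; bound ligand measured by filter-based scintillation counting. Primary screen in duplicate at 25 uM; actives retested in concentration series.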

[15] = target: human Adenosine A1 Receptor (AdoRA1), ADORA1 (gene 134) (UniProt P30542); assay: NVS_GPCR_hAdoRA1: NovaScreen (NVS) G Protein-Coupled Receptor Assay for human Adenosine A1 Receptor (AdoRA1) (AID 2283254)
In short: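 Radioligand binding was run on human cortical membranes, cell-free, with filter-based scintillation counting 1 h after dosing. The primary screen was duplicate at 25 uM, followed by concentration series. Signal loss versus DMSO was fitted positive-direction.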

[16] = target: human Adenosine A2a Receptor (AdoRA2a), ADORA2A (gene 135) (UniProt P29274); assay: NVS_GPCR_hAdoRA2a: NovaScreen (NVS) G Protein-Coupled Receptor Assay for human Adenosine A2a Receptor (AdoRA2a) (AID 2283256)
In short: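 Cell-free radioligand binding on membranes from HEK293 expressing the receptor; competitive displacement read 1.5 h after dosing by filter-based scintillation counting. Primary screen in duplicate at 25 uM; actives followed in concentration series, with DMSO as baseline.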

[17] = target: human Adrenergic, Beta 1 Receptor (Adrb1), ADRB1 (gene 153) (UniProt P08588); assay: NVS_GPCR_hAdrb1: NovaScreen (NVS) G Protein-Coupled Receptor Assay for human Adrenergic, Beta 1 Receptor (Adrb1) (AID 2283258)
In short: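 Cell-free radioligand displacement on receptor from human neuroepithelioma cells; 2 h after dosing, filter-based scintillation counting. Primary screen in duplicate at 25 uM, actives retested in concentration series; loss of signal vs DMSO baseline.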

[18] = target: Beta-2 adrenergic receptor (Homo sapiens) (UniProt P07550); assay: NVS_GPCR_hAdrb2: NovaScreen (NVS) G Protein-Coupled Receptor Assay for human Adrenergic, Beta 2 Receptor (Adrb2) (AID 2283261)
In short: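 Filter-based radioligand binding using receptor prepared from CHO cells, 1 h incubation, scintillation counting. Primary screen in duplicate at 25 uM, actives retested in concentration series; loss of binding relative to DMSO.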

Chain of sheep Cyclooxygenase-1 (Cox1), PTGS1 (gene 443551) (P05979 whole entry, looked up): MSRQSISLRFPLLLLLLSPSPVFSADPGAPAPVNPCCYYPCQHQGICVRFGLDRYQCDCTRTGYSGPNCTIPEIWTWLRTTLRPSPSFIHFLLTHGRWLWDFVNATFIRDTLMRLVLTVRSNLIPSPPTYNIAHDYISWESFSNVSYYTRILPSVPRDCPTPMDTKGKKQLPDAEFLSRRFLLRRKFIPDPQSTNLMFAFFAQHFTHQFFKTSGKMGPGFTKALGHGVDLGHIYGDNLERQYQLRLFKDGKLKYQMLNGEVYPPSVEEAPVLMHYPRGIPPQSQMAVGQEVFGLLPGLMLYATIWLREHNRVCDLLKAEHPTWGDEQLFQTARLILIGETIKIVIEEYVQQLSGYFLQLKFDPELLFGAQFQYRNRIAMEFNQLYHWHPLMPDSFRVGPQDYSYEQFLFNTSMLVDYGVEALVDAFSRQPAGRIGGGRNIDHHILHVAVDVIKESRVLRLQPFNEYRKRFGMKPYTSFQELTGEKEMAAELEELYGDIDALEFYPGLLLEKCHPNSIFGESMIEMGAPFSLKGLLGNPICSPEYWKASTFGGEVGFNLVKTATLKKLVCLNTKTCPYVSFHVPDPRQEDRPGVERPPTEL
Chain of rat Constitutive Nitric Oxide Synthase (CNOS), Nos1 (gene 24598) (P29476 whole entry, looked up): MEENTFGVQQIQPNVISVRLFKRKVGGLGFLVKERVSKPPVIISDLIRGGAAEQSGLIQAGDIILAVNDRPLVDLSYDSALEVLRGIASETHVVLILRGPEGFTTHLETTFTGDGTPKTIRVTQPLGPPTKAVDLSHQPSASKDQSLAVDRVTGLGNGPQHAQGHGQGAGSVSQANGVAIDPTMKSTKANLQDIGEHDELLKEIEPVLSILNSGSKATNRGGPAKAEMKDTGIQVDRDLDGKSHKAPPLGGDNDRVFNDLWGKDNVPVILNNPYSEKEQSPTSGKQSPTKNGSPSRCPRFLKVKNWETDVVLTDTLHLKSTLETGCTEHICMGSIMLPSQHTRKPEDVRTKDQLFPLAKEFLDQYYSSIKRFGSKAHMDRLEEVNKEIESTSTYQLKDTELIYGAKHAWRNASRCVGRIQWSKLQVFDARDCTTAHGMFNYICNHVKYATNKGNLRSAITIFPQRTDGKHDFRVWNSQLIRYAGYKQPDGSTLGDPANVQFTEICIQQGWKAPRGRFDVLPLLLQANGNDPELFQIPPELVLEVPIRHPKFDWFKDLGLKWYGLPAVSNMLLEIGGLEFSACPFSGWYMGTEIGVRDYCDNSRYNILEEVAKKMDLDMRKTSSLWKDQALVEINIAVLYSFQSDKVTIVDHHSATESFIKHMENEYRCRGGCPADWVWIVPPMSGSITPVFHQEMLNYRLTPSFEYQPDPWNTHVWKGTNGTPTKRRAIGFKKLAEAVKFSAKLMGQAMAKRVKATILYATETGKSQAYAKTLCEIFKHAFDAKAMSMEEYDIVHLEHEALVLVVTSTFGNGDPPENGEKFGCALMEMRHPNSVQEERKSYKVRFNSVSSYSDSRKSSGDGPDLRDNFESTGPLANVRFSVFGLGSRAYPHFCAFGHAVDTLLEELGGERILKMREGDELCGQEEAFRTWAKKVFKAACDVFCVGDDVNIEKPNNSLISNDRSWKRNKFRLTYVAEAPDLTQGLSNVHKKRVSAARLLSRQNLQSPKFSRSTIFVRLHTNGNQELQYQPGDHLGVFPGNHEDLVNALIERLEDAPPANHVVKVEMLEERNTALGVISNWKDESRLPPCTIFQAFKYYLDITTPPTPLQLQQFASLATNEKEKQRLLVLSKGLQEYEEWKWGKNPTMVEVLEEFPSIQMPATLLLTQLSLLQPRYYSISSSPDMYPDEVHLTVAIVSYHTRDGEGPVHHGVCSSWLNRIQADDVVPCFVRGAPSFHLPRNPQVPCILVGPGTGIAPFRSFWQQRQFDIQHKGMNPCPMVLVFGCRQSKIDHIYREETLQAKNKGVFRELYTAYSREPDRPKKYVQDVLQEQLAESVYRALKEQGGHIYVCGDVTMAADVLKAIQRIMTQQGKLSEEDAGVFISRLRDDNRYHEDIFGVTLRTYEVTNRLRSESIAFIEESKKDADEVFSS
Chain of human Serotonin, 5-Hydroxytryptamine Receptor 2A (5HT2A), HTR2A (gene 3356) (P28223 whole entry, looked up): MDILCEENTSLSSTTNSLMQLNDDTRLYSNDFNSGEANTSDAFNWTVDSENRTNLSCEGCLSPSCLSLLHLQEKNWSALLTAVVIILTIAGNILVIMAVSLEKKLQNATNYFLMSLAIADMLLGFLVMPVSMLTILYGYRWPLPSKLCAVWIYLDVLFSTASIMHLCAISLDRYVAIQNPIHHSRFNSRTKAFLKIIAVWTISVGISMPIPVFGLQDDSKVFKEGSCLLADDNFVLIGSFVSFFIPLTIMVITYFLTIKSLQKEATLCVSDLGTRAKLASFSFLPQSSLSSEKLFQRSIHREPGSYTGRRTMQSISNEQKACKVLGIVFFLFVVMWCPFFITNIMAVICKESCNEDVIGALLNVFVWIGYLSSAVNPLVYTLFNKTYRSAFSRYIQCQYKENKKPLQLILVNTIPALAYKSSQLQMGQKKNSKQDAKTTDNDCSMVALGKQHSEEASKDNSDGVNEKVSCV
Chain of human Adrenergic, Alpha 2c Receptor (Adra2C), ADRA2C (gene 152) (P18825 whole entry, looked up): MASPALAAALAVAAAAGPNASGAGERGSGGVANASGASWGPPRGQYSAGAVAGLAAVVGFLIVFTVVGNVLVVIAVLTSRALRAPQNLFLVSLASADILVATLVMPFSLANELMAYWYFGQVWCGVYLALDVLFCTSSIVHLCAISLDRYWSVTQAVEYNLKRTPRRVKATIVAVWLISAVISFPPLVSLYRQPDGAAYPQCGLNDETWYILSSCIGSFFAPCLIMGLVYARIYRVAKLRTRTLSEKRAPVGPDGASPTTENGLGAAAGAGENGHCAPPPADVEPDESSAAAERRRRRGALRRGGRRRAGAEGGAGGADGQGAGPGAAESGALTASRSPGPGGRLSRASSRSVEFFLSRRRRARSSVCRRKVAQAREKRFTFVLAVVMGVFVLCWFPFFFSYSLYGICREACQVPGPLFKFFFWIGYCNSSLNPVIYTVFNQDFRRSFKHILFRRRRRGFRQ
Chain of human Serotonin, 5-Hydroxytryptamine Receptor 7 (5HT7), HTR7 (gene 3363) (P34969 whole entry, looked up): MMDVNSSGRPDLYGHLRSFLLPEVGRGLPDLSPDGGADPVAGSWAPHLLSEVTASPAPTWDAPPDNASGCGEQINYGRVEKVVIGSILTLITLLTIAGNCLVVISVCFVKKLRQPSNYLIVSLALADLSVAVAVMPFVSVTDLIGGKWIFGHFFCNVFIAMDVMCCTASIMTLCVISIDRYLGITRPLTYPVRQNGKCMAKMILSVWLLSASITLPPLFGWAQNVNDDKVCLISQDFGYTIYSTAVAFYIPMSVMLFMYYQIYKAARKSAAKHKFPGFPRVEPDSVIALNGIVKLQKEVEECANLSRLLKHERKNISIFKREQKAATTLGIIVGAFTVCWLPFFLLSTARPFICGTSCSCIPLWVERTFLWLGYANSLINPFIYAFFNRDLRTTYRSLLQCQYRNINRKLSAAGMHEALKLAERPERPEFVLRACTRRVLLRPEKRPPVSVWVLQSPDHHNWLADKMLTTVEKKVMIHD
Chain of human Adrenergic, Alpha 2A Receptor (Adra2A), ADRA2A (gene 150) (P08913 whole entry, looked up): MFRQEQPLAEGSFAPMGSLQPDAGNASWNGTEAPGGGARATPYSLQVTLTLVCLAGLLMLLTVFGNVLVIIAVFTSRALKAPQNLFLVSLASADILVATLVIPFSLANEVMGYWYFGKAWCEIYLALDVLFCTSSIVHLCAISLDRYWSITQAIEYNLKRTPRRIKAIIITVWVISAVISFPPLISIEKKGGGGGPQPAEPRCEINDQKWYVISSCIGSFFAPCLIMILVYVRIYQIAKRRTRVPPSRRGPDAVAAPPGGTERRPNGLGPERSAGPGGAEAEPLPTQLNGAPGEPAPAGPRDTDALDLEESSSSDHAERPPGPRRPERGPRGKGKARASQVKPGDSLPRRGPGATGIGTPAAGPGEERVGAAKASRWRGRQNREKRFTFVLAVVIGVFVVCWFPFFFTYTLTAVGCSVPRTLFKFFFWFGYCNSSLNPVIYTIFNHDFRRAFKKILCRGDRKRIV
Chain of bovine Dopamine Receptor (DR), Non-selective Binding, DRD1 (gene 281125) (Q95136 whole entry, looked up): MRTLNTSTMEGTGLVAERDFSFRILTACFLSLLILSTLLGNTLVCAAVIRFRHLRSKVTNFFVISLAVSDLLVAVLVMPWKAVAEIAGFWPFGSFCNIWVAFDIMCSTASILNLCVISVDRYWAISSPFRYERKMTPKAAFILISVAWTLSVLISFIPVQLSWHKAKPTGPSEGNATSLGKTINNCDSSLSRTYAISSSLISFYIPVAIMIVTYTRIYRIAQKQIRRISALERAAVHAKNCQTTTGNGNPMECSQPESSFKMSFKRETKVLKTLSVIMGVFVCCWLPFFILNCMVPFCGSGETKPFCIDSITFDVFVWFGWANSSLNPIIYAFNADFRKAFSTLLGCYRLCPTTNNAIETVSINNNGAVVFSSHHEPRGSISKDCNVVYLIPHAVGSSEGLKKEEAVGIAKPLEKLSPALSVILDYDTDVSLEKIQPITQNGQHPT
Chain of guinea pig Opioid, Kappa 1 Receptor (OpiateK), OPRK1 (gene 100135587) (P41144 whole entry, looked up): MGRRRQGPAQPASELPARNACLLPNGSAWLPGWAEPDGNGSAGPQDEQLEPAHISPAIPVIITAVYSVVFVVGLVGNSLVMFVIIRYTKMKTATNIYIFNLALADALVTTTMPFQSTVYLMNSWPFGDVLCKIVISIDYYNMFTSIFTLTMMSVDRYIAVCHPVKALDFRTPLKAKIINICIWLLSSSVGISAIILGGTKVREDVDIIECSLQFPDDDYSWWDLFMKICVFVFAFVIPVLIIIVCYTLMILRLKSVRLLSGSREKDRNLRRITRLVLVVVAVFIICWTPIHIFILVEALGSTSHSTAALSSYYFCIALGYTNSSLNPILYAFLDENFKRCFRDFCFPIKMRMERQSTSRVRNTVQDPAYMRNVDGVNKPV

CC(C)c1cccc(C(C)C)c1N1C(=O)c2ccc(O)cc2C1=O
AC50 [1]: 2.48 µM (active)

O=C1OC(=O)C2C3C=CC(C3)C12 (stereo not drawn)
outcome [1]: inactive

O=C(OC[C@H]1O[C@@H](OC(=O)c2cc(O)c(O)c(OC(=O)c3cc(O)c(O)c(O)c3)c2)[C@H](OC(=O)c2cc(O)c(O)c(OC(=O)c3cc(O)c(O)c(O)c3)c2)[C@@H](OC(=O)c2cc(O)c(O)c(OC(=O)c3cc(O)c(O)c(O)c3)c2)[C@@H]1OC(=O)c1cc(O)c(O)c(OC(=O)c2cc(O)c(O)c(O)c2)c1)c1cc(O)c(O)c(OC(=O)c2cc(O)c(O)c(O)c2)c1
AC50 [1]: 4.31 µM (active)
outcome [2]: inactive
outcome [3]: inactive

CC/C(=C\C(=N/O)C(N)=O)C(C)[N+](=O)[O-] (stereo not drawn)
outcome [4]: inactive
outcome [5]: inactive

CC(C)=CCCC(C)=CC=O
outcome [4]: inactive

CC1(C)C(=O)N(Br)C(=O)N1Br
AC50 [4]: 12.2 µM (active)
AC50 [5]: 25 µM (active)

CC(C)=CCCC(C)CCO (stereo not drawn)
outcome [4]: inactive
AC50 [1]: 21.6 µM (active)

O=c1[nH]c2ccc(S(=O)CCN3CCC(Cc4ccc(F)cc4)CC3)cc2o1 (stereo not drawn)
outcome [4]: inactive
AC50 [6]: 6.78 µM (active)
AC50 [7]: 3.91 µM (active)
AC50 [5]: 2.59 µM (active)
outcome [8]: inactive
AC50 [9]: 0.534 µM (active)
AC50 [10]: 0.837 µM (active)
AC50 [3]: 1.96 µM (active)

CC1=CC(=O)CC(C)(C)C1
outcome [4]: inactive

COCCOCCOCCOC
outcome [1]: inactive

CN(C)c1ccc(N=NS(=O)(=O)O)cc1
outcome [4]: inactive
AC50 [8]: 8.61 µM (active)

O=C(NS(=O)(=O)/C=C/c1ccccc1)c1ccc(F)cc1Cl
AC50 [11]: 15 µM (active)
AC50 [2]: 12.4 µM (active)

CC(C)=CCC/C(C)=C\CO
AC50 [1]: 25 µM (active)

Cc1ccc(C)c(O)c1
outcome [1]: inactive
outcome [12]: inactive

COc1ccc(/C=C/S(=O)(=O)NC(=O)c2ccc(C)cc2Cl)cc1
AC50 [11]: 15.2 µM (active)
outcome [2]: inactive

CCOC(=O)c1ccc(C2CCC(NC[C@H](O)COc3ccc(O)c(NS(C)(=O)=O)c3)CC2)cc1 (stereo partly drawn)
AC50 [1]: 15.2 µM (active)
AC50 [6]: 1.24 µM (active)
AC50 [5]: 23.4 µM (active)
AC50 [13]: 23.4 µM (active)
AC50 [14]: 13 µM (active)
outcome [15]: inactive
AC50 [9]: 6.12 µM (active)
AC50 [16]: 12.1 µM (active)
AC50 [10]: 31.1 µM (active)
AC50 [17]: 1.84 µM (active)
AC50 [3]: 7.95 µM (active)
AC50 [18]: 0.24 µM (active)
